Screening data: PubChem, The Scripps Research Institute Molecular Screening Center
hcDAF12 agonist: H. contortus DAF-12 nuclear receptor activators, primary screen, cell-based, luminescence, HEK293, lit1-tk-luc reporter; HEK293 hcDAF-12 lit1-tk-luc reporter; 0% DMSO, 100% Δ7-dafachronic acid; activation, % at 6.8 µM; hit rate 1.4% among 370,000;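 active = activation above the mean of all tested compounds plus 3 SD, cut at about 5.5% in these data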;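 also: 100% = response to 3 µM Δ7-dafachronic acid high control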
ssDAF-12 act: S. stercoralis DAF-12 nuclear receptor activators, primary screen, cell-based, luminescence, HEK293, GRIP1 co-expression, lit1-tk-luc. HEK293 ssDAF-12/GRIP1 lit1-tk-luc reporter; % of 3 µM dafachronic acid response. activation, % at 6.8 µM. hit rate 1% among 370,000;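 active = activation above the mean over all tested compounds plus 3 SD, cut at about 0.9% in these data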;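 also: 0% = DMSO-only wells and 100% = 3 µM delta7-dafachronic acid wells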
DAX1 inh-1: DAX1 (NR0B1) inhibitors on StAR promoter, primary screen, cell-based, luminescence, SF-1 (NR5A1), full-length DAX-1; HEK293T StAR-luciferase reporter, SF-1/DAX-1 repression relief; inhibition, % at 6.8 µM; hit rate 1.1% among 370,000;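 active = inhibition above the mean over all tested compounds plus 3 SD, cut at about 3.6% in these data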;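 also: 0% = DAX-1 cells with DMSO and 100% = cells lacking DAX-1 with DMSO; higher inhibition means more luminescence from relief of DAX-1 repression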
SMARCA2 act: SMARCA2 (BRM) function activators, primary screen, cell-based, luminescence, high throughput; MG213 cells, MMTV-luciferase reporter, dexamethasone, overnight; activation, % at 9.1 µM; hit rate 1% among 370,000; in the data active = activation above about 7.8%;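 also: 0% = vehicle wells and 100% = reference activator wells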
DAX1 inh-2: DAX1 (NR0B1) inhibitors, primary screen, cell-based, HEK293, Gal4-DAX1, luciferase luminescence. HEK293 Gal4-DAX1 luciferase reporter. inhibition, % at 6.75 µM. hit rate 0.99% among 340,000. AID 504766, 2011;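 active = inhibition above the mean over all tested compounds plus 3 SD, cut at about 4.2% in these data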;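 also: 0% = DAX1-transfected cells with DMSO and 100% = empty-vector control cells with DMSO; inhibition shows as a rise in luminescence from relieved DAX1 repression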
Target sequence (P51843 207-470 limits assumed): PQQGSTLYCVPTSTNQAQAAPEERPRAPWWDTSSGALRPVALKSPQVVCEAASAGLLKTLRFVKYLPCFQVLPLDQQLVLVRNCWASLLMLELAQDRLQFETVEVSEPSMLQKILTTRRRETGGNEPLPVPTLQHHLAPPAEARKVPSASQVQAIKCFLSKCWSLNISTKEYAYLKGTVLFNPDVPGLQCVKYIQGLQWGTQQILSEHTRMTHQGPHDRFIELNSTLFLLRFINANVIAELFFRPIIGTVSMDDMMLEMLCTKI
hgDAF-12 ag: H. glycines DAF-12 receptor agonists, primary screen, cell-based, luminescence, HEK293, GAL4 fusion, UAS-luciferase; hit rate 1.8% among 370,000; HEK293 GAL4-hgDAF12 UAS-luciferase reporter, agonist luminescence; normalized to butyrate control; Nuclear hormone receptor DAF-12 (Heterodera glycines), GAL4 fusion; activation, % at 6.8 µM;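 active = activation above a cutoff set at the mean of all screened compounds plus 3 SD, cut at about 10% in these data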;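 also: 0% = DMSO wells and 100% = sodium butyrate wells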
SMARCA2 act conf: SMARCA2 (BRM) function activators, confirmation, cell-based, luminescence, triplicate. shares compounds with SMARCA2 act. MG213 cells, MMTV-luciferase with dexamethasone, overnight; MG213 cells expressing E1A, Rb sequestered; DMSO wells 0%, reference activator 100%. activation, % at 9.1 µM. hit rate 30% among 3,500;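 active = activation above its plate's cutoff, the mean activation of tested wells plus 3 SD, cut at about 7.9% in these data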
VP16 Luc act: GAL4-VP16 luciferase reporter activation, counter-screen for SMARCA2 (BRM) activator project, cell-based, pG5luc, luminescence, high throughput | shares compounds with SMARCA2 act | HEK293 GAL4-VP16 pG5luc reporter; scaled: DMSO wells 0%, SAHA wells 100% | activation, % at 9.1 µM | hit rate 41% among 3,500;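 active = activation above the solvent-only control well mean plus 3 SD, averaged across control plates, cut at about 5.2% in these data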
Active calls of the source: *; . = no result given. Rows were chosen to be rich in hits. Some 4.8% of all compounds tested hit in one or more screens of this group.

SMILES	hcDAF12 agonist	ssDAF-12 act	DAX1 inh-1	SMARCA2 act	DAX1 inh-2	hgDAF-12 ag	SMARCA2 act conf	VP16 Luc act
Cc1nc(N(C)C)c2sc(=S)n(Cc3ccccc3)c2n1	-1.1	-0.9	0.7	8.8*	1.4	-3.1	3.5	0.4
COc1ccc(NC(=O)c2cc3c(C)nn(-c4ccccc4)c3s2)cc1	-3.2	-1.9	-1.3	-6.5	.	1.5	.	.
CCc1ccc(OCCCC(=O)Nc2ccc(N3CCCCC3)cc2)cc1	-0.1	-1.1	-0.2	-1.3	-0.5	0.7	.	.
Cc1cccc2nc(-c3ccco3)c(Nc3ccc4c(c3)OCCO4)n12	-1.2	-1.6	-0.2	10.5*	0.8	2.6	-2.4	-1.9
CCOc1ccc(OCc2ccc(C(=O)Nc3ccc(Cl)cn3)o2)cc1	-0.2	-1.1	0.4	10.1*	0.5	0.6	4.3	2.5
COc1ccc(C(=O)NC2CCCCC2)cc1S(=O)(=O)N1CCOCC1	0.8	-0.6	-0.2	14.7*	-1.0	-1.0	-2.0	-1.3
COc1cccc2c3c(c(=O)[nH]c12)CC(C)(C)O3	0.7	-1.6	0.0	12.1*	.	0.4	-0.8	-0.2
O=C(OC12CCCN(C1)/C(=C/c1cccc(Cl)c1)C2)C1CCCC1 (configuration not stated)	-1.5	-0.8	1.2	-3.0	.	1.6	.	.
CCOc1ccc(-n2c(SCC(=O)Nc3ccccc3-c3ccccc3)nnc2-c2ccncc2)cc1	-1.6	-1.8	-2.3	-1.9	.	1.3	.	.
Nc1ccc(S(=O)(=O)NC2(C(F)(F)F)NC(=O)N(Cc3ccccc3)C2=O)cc1 (configuration not stated)	-0.7	-0.5	0.4	8.0*	1.6	0.2	-5.3	-0.3
COc1ccccc1NC(=O)Nc1ccc(N2CCOCC2)cc1	1.0	-0.7	2.0	8.8*	4.0	7.7	8.1*	5.6*
C/C(CC(=O)Nc1ccc2c(c1)OCCO2)=N\NC(=O)c1ccccc1F	1.5	-0.4	0.5	8.7*	0.2	4.6	1.7	2.8
CC(=O)N1CCCN(C(=O)CCn2nnc3ccccc32)CC1	-1.2	-1.0	0.4	-2.2	.	0.5	.	.
CC(C)OCCCNC(=O)C1CCC(CNS(=O)(=O)c2ccc(Cl)cc2)CC1 (configuration not stated)	0.7	-1.0	-0.4	14.2*	0.0	-2.8	-3.6	1.1
O=C(NCCC1=CCCCC1)c1coc(=O)c(Br)c1	-0.6	-1.1	-0.4	19.7*	0.6	-0.7	-1.4	5.5*
COc1ccc([C@H]2CC(=O)C[C@@H](CCn3cc(-c4ccc(F)cc4)nn3)O2)cc1	1.3	-1.0	0.4	9.6*	.	-0.9	-3.0	1.3
COc1ccc(Cn2cc3c(-c4ccc(F)cc4)nnc-3c3cc(OC)c(OC)cc32)cc1	-1.0	-1.4	-0.9	22.1*	0.4	-3.2	46.6*	0.5
c1cc2ccn(CC3CC3)c2cc1-c1ccc2ccn(CC3CC3)c2c1	1.6	-0.9	-1.6	-1.7	.	2.2	.	.
COc1ccccc1C/C(N)=N/OC(=O)COc1cccc(C)c1C	-0.8	-1.4	1.1	6.5	-0.9	2.2	.	.
O=C(CC(c1ccccc1)c1ccccc1)Nc1ccc(Cl)cn1	-2.0	-1.7	-2.2	-2.9	1.6	-3.6	.	.
CC(C)CNC(=O)C1c2ccccc2Oc2ccccc21	0.7	-1.2	-0.2	14.0*	-0.2	1.7	-1.1	0.7
N#C/C(=C\c1cccs1)c1nc2ccccc2[nH]1	1.8	0.5	0.1	1.2	0.8	4.0	.	.
CCOc1ccc2nc(C)cc(Nc3cccc([N+](=O)[O-])c3)c2c1	-4.3	-1.5	-1.6	14.3*	-1.3	-6.8	32.4*	3.0
COc1cc(C(=O)Nc2cccc(-c3cn4cccnc4n3)c2)cc(OC)c1OC	-2.5	-1.8	-2.6	-4.0	-1.1	-5.3	.	.
COc1cccc(CNC(C)(C)CO)c1OCc1ccc(Cl)cc1	-1.3	-1.3	0.4	-3.7	-0.7	-1.8	.	.
SMILES	hcDAF12 agonist	ssDAF-12 act	DAX1 inh-1	SMARCA2 act	DAX1 inh-2	hgDAF-12 ag	SMARCA2 act conf	VP16 Luc act
COc1cc(S(=O)(=O)N2CCOCC2)cc(C(=O)c2nccn2C)c1OC	-3.4	-1.5	-0.5	9.3*	0.0	-0.4	-1.5	1.8
CCN(CC)CCOc1nc(C)nc2c1oc1ccccc12	1.3	0.9	-0.5	8.5*	0.4	2.5	2.1	1.1
O=C(NC1CCCCN(Cc2ccc(Cl)cc2)C1=O)c1ccc(-c2ccccc2)cc1 (configuration not stated)	-5.5	-1.7	-2.8	-3.4	.	-4.2	.	.
CCCCCCCCN1C(=O)[C@@H](CC(=O)NCc2cccc(C(F)(F)F)c2)C[C@@]2(C(=O)OC)C1=C[C@H](C1CCCC1)O[C@@H]2C	0.4	-0.6	-0.1	-1.3	.	-0.9	.	.
CCOC(=O)N1Cc2cc3ccccc3nc2C1	4.5	0.9*	2.2	8.9*	3.1	8.9	7.6	10.4*
COc1cc(/C=N/NC(=S)NC2CC3CCC2C3)ccc1O (configuration not stated)	-0.5	-1.5	0.3	9.4*	0.4	8.2	7.1	3.2
CC(=O)c1cc(-c2ccc(Cl)c(C(F)(F)F)c2)c(=O)n2c1CCC2	1.2	-1.5	-1.2	-1.9	.	0.0	.	.
COP(=O)(CC(=O)OC(C)(C)C)C(CC(C)C)NC(=O)OCc1ccccc1 (configuration not stated)	-0.1	-0.5	-0.9	-1.2	.	-1.2	.	.
CC(=NNC(=O)CSc1nnc(-c2ccc(C(C)(C)C)cc2)n1-c1ccccc1)c1cccc2ccccc12	-0.9	-2.0	-0.6	-5.5	.	2.4	.	.
Cc1ccc(NC(=O)OC2CCC23CCCCC3)cc1 (configuration not stated)	1.1	-1.0	1.1	-1.1	.	6.3	.	.
